# Test results: PubChem BioAssay AID1851 (National Center for Advancing Translational Sciences (NCATS), 2009)
# Screen size: about 16,000 compounds; about 5,100 (32%) were called active. Roughly 25% stayed inconclusive and do not appear here. Calls come from the whole dose curve; as a rule, active = well fitted curve in the direction sought with a large enough effect; inconclusive = small, poorly fitted or top-dose-only effect, or effect the other way; inactive = no such curve, though single readings can be large or run the other way. Some of the results follow.
# Target: Cytochrome P450 3A4 (Homo sapiens) (UniProt P08684)
# Sequence (P08684 whole entry, looked up): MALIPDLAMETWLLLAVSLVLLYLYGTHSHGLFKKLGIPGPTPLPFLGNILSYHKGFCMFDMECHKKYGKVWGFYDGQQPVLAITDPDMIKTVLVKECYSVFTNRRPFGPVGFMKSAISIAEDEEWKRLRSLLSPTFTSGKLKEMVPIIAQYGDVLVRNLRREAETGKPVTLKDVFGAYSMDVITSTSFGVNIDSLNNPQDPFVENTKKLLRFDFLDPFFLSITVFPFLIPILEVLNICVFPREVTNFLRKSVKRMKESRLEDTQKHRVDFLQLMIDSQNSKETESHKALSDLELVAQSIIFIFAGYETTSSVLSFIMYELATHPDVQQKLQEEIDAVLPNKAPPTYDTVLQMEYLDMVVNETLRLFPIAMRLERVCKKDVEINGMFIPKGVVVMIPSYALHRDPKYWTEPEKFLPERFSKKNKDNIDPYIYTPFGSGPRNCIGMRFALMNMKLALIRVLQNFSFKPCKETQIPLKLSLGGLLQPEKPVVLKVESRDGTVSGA
# Assay: Cytochrome panel assay with activity outcomes
# Conditions: recombinant CYP, pro-luciferin dealkylation, luminescence, p450-cyp3a4; series mostly up to 57.1 µM; activity, negative = inhibition: at the top concentration
# % is set by controls: 0 for no effect and ±100 for the full control effect.
SMILES,"activity, negative = inhibition",AC50
O=C1c2ccccc2C(=O)c2c(NC3CCCCC3)ccc(Nc3ccc(S(=O)(=O)O)cc3)c21,-21.4% [at 11.4 µM] (inactive),–
O=C(CC1(O)CCCCC1)OC1CCCC1,-11.8% [at 11.4 µM] (inactive),–
CCC(C)NC(=O)C1CC(c2ccc(OC)cc2)=NO1 (centres undefined),20.4% (inactive),–
O=C(CCn1c(=O)[nH]c2ccsc2c1=O)Nc1ccc(F)c(F)c1,10.8% (inactive),–
CCN1CCN(C(c2ccccn2)c2c(NC(=O)c3ccccc3)sc(C)c2C)CC1 (centres undefined),–,8.91 µM (active)
COCC(=O)N1CCC2(CCN(Cc3ccccc3OC)CC2)CC1,-3.57% (inactive),–
O=C(CSCc1ccccc1Cl)NNC(=S)Nc1ccccc1,–,4.47 µM (active)
CCCc1nnc(NC(=O)c2cccs2)s1,-3.1% (inactive),–
CCCn1nc2cc(C(=O)NCc3ccccc3OC)ccc2c1OCC,-3.81% [at 2.29 µM] (inactive),–
CC(C)NCCCOc1ccc(Cl)cc1Br,6.16% [at 2.29 µM] (inactive),–
Cc1cc(O)c(C(C)C)cc1C1(c2cc(C(C)C)c(O)cc2C)OC(=O)c2ccccc21,–,1.58 µM (active)
COc1ccccc1/C=N/NC(=O)CC(=O)Nc1ccc(Cl)c(Cl)c1,–,7.94 µM (active)
COCCNC(=O)COc1ccc(Oc2ccccc2)cc1,-13.2% (inactive),–
N[C@@H](C(=O)O)c1ccc(O)c(C(=O)O)c1,-20.5% (inactive),–
c1ccc(Nc2ncncc2-c2ccc3c(c2)OCO3)cc1,–,0.794 µM (active)
Clc1ccccc1C(Nc1cnccn1)Nc1cnccn1,-4.71% [at 11.4 µM] (inactive),–
O=C(Nc1ccccn1)c1ccco1,10.3% (inactive),–
Fc1ccc(NC(=S)NCCc2ccccc2)c(F)c1F,7.09% (inactive),–
COc1cccc([C@@H]2Oc3ccc(OC)cc3/C(=N/O[C@@H](C)CN3CCCCc4nc(C)c(C)cc43)[C@@H]2O)c1,–,3.98 µM (active)
C=CCn1c(SCC(=O)NC2CCCCC2)nnc1C1CCCCC1,–,8.91 µM (active)
CCCc1nnc(SCC(=O)N2C(C)CCCC2C)n1CCCOC (centres undefined),8.82% [at 2.29 µM] (inactive),–
O=C(O)CC[C@@H](NC(=O)c1ccccc1C(=O)O)C(=O)O,2% (inactive),–

SMILES,"activity, negative = inhibition",AC50
CCn1c(COc2ccccc2)nnc1SCC(=O)c1cccc([N+](=O)[O-])c1,–,12.6 µM (active)
N#Cc1cccc(-c2nccc(-n3ccnc3)n2)c1,–,2.51 µM (active)
COc1cc(NC(=O)c2ccccc2Cl)ccc1NC(=O)c1ccco1,–,14.1 µM (active)
CCCCn1c(SCc2c(C)noc2C)nc2cc(S(N)(=O)=O)ccc21,–,0.708 µM (active)
CN(CC(=O)N1CCN(c2ccccc2)CC1)S(=O)(=O)c1cnc[nH]1,–,11.2 µM (active)
O=C(c1ccccc1)c1nc2ccccc2n(CCCn2c(=O)c(C(=O)c3ccccc3)nc3ccccc32)c1=O,–,1.41 µM (active)
CCCCCCCCOC1OC(CO)C(O)C(O)C1NC(C)=O (centres undefined),-7.28% (inactive),–
C#C[C@H](N)CCC(=O)O,-4.49% (inactive),–
Cc1cc(C)n(-c2cc(N3CCN(S(=O)(=O)c4ccc(C)c(C)c4)CC3)ccc2[N+](=O)[O-])n1,–,3.16 µM (active)
COCC1C2CC[C@H]3C(OCc4ccc(OC)cc4)OC[C@]4(C)[C@H]3C2=C(CN4C(=O)OC(C)(C)C)[C@H](C)C1COC (some centres undefined),–,1.58 µM (active)
CCOC(=O)N1N=C(c2ccccc2)CC1(O)C(F)(F)F (centres undefined),2.59% [at 11.4 µM] (inactive),–
COc1ccc2[nH]cc(CCNc3ccnc(-c4cccnc4)n3)c2c1,–,1.26 µM (active)
C[C@H]1CN(S(=O)(=O)c2cccc3cnccc23)CCN1,–,10 µM (active)
CCC(Sc1nc2n[nH]c(C)c2c(=N)n1-c1cccc(Cl)c1)C(=O)NCCOC (centres undefined),–,2.82 µM (active)
COC(=O)[C@H]1C[C@@H]1[C@H](NC(=O)c1cc(C)nn1C)c1ccccc1,–,6.31 µM (active)
CC(C)(C)c1ccc(OCC(=O)N/N=C/c2cc(Br)ccc2OC(=O)c2ccco2)cc1,-3.57% (inactive),–
COC(=O)[C@@]1(Cc2ccc(OC)cc2)[C@H]2c3cc(C(=O)N4CCCC4)n(Cc4ccc(C(F)(F)F)nc4)c3C[C@H]2CN1C(=O)c1ccccc1,–,3.16 µM (active)
O=C(NCCN1CCCCC1)c1ccc(I)cc1,-0.633% (inactive),–
Fc1ccc(COc2ccc(Br)cc2CNCc2ccncc2)cc1,–,0.562 µM (active)
c1cncc(CNCc2cccnc2)c1,-27.6% [at 11.4 µM] (inactive),–
O=C(Nc1cccc(F)c1)N1CCC2(CCNCC2)CC1,7.63% (inactive),–
CCOc1cc(/C=C2/C(=N)N3C=CSC3=NC2=O)ccc1OCCCOc1ccccc1C,–,15.8 µM (active)

SMILES,"activity, negative = inhibition",AC50
CC(=O)c1c(N2CCC(C(N)=O)CC2)nc(=S)n(-c2ccccc2)c1C,28.2% [at 2.29 µM] (inactive),–
O=C(Nc1ccc(Cl)cc1)N1CCc2[nH]c3ccccc3c2C1,–,14.1 µM (active)
Cc1n[nH]c(C)c1S(=O)(=O)N1CCOCC1,-6.35% (inactive),–
Nc1nc(-c2ccccc2)cc(-c2ccccc2O)n1,-4.62% (inactive),–
O=C(O)C1CCCN1C(=O)OCc1ccccc1 (centres undefined),-15% (inactive),–
O=C1NC(O)=NC1(c1ccccc1)c1ccccc1,-18.7% (inactive),–
CCN1C(=O)[C@H]2[C@H]3[C@H](O)[C@H](O)C/C(=N/OCC(C)C)[C@@H]3CC[C@@H]2C1=O,-6.7% [at 11.4 µM] (inactive),–
CCN(CC)c1ccc(/C=N/Nc2nc(C)cc(=O)[nH]2)cc1,–,14.1 µM (active)
CCC(=O)N1CCN(C(=O)c2ccccc2)CC1,6.01% (inactive),–
Cc1noc(C)c1-c1cncnc1N1CCN(C)CC1,–,12.6 µM (active)
COc1ccccc1CNc1nc(-c2ccc(N(C)C)cc2)nc2ccccc12,–,3.16 µM (active)
COc1cc2nc(N3CCN(C(=O)OCc4ccccc4)[C@H](C(=O)NC(C)(C)C)C3)nc(N)c2cc1OC,–,3.98 µM (active)
COc1cc(/C=N/NC(=O)c2cccc([N+](=O)[O-])c2)ccc1OCc1ccc(C)cc1,–,1.41 µM (active)
CO[C@H]1COC(=O)C/C=C\[C@H](C)[C@@H](NS(=O)(=O)c2ccc(C)cc2)COC(=O)C/C=C\[C@@H]1C,–,3.16 µM (active)
C=C1C=C(Br)C2(OCCCO2)[C@H]2OC12 (some centres undefined),-14.7% [at 11.4 µM] (inactive),–
CC(=O)NC1=NC(=O)C(C)S1 (centres undefined),-3.3% [at 2.29 µM] (inactive),–
c1ccc([C@H](CCN2CCCC2)c2ccccn2)cc1,-2.32% [at 11.4 µM] (inactive),–
Cc1ccc(-c2ccc(/C=N\NC(=O)c3cc4c(ccc5ccccc54)o3)o2)cc1[N+](=O)[O-],-21.4% (inactive),–
CCOC(=O)C1CCCN(C(=O)CCCOc2cc(=O)n(C)c3ccccc23)C1 (centres undefined),–,3.98 µM (active)
CN(C)c1ccc(/C=C2/C(=O)Nc3ccccc32)cc1,–,10 µM (active)
